Test [1] concerns the target Glycogen synthase kinase-3 beta (Homo sapiens) (UniProt P49841). The settings on record: at 1 µM.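 Further: reported values are mean percent inhibition of GSK3B.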
The target in test [2] is Homeodomain-interacting protein kinase 1 (Homo sapiens) (UniProt Q86Z02). The settings on record: at 0.1 µM.
Test [3] has the same target. Conditions: at 1 µM.
Test [4] deals with T1, Homeodomain-interacting protein kinase 4 (Homo sapiens) (UniProt Q8NE63).
T1 sequence (whole entry): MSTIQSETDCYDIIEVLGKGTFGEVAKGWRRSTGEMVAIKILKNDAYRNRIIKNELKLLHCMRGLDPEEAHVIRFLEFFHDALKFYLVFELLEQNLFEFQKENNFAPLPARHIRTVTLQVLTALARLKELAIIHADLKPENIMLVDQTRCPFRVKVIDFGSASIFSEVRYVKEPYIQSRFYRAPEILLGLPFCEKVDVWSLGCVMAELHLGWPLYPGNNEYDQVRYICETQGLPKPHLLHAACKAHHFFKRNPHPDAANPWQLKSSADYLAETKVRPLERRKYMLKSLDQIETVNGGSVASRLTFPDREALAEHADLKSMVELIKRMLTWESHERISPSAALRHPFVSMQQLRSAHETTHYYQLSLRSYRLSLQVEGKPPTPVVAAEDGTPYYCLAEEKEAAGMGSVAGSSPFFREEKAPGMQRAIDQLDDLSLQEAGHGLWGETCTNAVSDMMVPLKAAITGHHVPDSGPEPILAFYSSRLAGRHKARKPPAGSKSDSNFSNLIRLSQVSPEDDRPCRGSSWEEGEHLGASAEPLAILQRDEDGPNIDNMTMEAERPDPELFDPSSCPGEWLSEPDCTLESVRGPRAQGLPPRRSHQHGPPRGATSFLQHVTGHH
The settings on record: at 0.1 µM.

The target of test [5] is T1, Homeodomain-interacting protein kinase 4 (Homo sapiens). Conditions: at 1 µM.
Test [6] deals with Mitogen-activated protein kinase 9 (Homo sapiens) (UniProt P45984). Conditions: at 0.1 µM.
For test [7] the target is unchanged. The settings on record: at 1 µM.
For test [8], the target named is Mitogen-activated protein kinase 1 (Homo sapiens) (UniProt P28482). The settings on record: at 0.1 µM.
The target is the same in test [9]. The settings on record: at 1 µM.
Test [10] addresses Mitogen-activated protein kinase 3 (Homo sapiens) (UniProt P27361). The settings on record: at 0.1 µM.
Test [11] has the same target. The settings on record: at 1 µM.
Test [12] concerns the target SRSF protein kinase 3 (Homo sapiens) (UniProt Q9UPE1). Conditions: at 0.1 µM.
The target is the same in test [13]. The settings on record: at 1 µM.
The target of test [14] is Mitogen-activated protein kinase 14 (Homo sapiens) (UniProt Q16539). The settings on record: at 0.1 µM.
The target is the same in test [15]. The settings on record: at 1 µM.
Test [16] concerns the target Mitogen-activated protein kinase 11 (Homo sapiens) (UniProt Q15759). The settings on record: at 0.1 µM.
Test [17] has the same target. Conditions: at 1 µM.
Test [18] has as its target T2, Mitogen-activated protein kinase 13 (Homo sapiens) (UniProt O15264).
T2 sequence (whole entry): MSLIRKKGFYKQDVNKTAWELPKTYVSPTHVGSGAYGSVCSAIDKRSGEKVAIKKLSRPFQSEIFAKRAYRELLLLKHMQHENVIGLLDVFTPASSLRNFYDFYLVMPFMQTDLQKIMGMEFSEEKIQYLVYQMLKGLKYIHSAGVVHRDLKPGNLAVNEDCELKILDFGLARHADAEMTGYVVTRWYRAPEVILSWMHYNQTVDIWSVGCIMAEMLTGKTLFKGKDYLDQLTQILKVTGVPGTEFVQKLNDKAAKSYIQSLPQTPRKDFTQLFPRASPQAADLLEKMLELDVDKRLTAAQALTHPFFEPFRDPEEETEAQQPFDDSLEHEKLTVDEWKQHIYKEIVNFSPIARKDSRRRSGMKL
The settings on record: at 0.1 µM.

The target in test [19] is T2, Mitogen-activated protein kinase 13 (Homo sapiens). The settings on record: at 1 µM.
Test [20] has as its target T3, Mitogen-activated protein kinase 12 (Homo sapiens) (UniProt P53778).
T3 sequence (whole entry): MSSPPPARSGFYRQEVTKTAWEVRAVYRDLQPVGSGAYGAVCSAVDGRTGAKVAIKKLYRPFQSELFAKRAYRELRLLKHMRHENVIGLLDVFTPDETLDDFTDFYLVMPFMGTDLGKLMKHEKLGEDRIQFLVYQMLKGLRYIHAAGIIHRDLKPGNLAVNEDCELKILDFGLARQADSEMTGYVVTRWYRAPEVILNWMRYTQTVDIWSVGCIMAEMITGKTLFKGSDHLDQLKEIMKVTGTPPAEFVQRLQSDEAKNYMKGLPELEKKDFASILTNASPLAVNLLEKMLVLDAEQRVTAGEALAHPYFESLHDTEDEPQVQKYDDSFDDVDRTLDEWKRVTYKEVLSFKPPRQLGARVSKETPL
Conditions: at 0.1 µM.

Mitogen-activated protein kinase 11 (Homo sapiens), sequence (Q15759 whole entry): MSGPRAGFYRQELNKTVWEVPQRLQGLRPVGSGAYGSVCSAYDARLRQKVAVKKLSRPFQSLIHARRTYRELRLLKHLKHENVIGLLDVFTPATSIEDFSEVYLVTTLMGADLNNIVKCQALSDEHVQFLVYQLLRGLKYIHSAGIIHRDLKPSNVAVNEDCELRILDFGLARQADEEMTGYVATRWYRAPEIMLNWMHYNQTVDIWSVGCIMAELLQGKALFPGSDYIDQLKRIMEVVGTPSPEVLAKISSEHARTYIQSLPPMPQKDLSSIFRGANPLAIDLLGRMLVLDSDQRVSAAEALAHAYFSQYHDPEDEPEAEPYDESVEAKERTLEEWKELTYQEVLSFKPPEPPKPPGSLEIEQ
Mitogen-activated protein kinase 1 (Homo sapiens), sequence (P28482 whole entry): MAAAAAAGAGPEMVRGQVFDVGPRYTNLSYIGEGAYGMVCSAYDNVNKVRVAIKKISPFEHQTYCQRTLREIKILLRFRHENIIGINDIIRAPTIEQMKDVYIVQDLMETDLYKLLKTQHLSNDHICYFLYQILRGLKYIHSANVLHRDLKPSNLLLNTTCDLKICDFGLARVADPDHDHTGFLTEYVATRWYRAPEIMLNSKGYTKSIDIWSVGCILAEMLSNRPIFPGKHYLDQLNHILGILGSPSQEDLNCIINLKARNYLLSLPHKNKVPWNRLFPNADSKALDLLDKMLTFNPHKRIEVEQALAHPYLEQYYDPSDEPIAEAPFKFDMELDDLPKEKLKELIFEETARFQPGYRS
Homeodomain-interacting protein kinase 1 (Homo sapiens), sequence (Q86Z02 whole entry, looked up): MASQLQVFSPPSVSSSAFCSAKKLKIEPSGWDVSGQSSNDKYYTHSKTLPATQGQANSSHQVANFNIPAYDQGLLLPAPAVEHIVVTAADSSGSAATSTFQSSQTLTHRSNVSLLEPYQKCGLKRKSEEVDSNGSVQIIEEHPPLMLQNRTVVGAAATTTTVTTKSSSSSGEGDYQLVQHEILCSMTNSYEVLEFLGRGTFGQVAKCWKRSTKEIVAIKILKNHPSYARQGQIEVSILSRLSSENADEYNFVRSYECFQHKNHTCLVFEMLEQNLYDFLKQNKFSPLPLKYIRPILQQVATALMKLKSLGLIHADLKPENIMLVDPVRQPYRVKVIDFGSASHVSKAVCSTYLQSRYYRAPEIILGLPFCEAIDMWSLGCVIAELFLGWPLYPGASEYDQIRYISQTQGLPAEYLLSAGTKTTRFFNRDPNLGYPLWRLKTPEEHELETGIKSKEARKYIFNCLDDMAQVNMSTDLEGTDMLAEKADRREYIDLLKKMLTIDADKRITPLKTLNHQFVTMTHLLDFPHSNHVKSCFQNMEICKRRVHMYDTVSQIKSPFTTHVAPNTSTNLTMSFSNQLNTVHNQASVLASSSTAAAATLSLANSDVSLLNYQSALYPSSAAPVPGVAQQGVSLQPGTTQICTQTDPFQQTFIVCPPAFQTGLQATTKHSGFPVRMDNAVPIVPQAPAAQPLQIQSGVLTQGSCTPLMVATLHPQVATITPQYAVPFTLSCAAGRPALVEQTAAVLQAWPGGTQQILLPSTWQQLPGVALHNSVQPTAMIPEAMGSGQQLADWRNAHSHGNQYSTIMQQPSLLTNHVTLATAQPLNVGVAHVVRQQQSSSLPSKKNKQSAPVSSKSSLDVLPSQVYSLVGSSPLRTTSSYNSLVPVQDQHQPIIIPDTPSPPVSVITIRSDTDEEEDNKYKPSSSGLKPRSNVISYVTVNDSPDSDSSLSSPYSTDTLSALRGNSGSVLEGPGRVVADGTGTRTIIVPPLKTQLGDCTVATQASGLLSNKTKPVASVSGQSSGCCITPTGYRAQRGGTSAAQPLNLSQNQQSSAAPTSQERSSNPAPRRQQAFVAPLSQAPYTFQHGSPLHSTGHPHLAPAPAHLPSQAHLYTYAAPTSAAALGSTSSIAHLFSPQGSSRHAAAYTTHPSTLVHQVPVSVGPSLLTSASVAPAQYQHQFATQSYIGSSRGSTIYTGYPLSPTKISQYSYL
SRSF protein kinase 3 (Homo sapiens), sequence (Q9UPE1 whole entry): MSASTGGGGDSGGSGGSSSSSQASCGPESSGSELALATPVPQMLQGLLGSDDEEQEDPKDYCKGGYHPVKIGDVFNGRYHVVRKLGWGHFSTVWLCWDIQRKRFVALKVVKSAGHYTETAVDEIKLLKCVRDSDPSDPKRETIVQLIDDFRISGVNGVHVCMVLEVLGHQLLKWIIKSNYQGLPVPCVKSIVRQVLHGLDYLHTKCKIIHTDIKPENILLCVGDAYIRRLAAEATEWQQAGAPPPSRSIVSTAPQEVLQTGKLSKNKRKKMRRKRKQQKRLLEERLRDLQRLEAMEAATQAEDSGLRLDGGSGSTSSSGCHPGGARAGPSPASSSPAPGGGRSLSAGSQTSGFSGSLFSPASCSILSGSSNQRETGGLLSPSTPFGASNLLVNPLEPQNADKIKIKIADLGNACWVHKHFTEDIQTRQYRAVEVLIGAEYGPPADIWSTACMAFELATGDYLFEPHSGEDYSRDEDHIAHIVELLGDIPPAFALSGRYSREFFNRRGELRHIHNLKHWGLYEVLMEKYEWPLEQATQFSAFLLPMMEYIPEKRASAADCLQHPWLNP
Mitogen-activated protein kinase 14 (Homo sapiens), sequence (Q16539 whole entry): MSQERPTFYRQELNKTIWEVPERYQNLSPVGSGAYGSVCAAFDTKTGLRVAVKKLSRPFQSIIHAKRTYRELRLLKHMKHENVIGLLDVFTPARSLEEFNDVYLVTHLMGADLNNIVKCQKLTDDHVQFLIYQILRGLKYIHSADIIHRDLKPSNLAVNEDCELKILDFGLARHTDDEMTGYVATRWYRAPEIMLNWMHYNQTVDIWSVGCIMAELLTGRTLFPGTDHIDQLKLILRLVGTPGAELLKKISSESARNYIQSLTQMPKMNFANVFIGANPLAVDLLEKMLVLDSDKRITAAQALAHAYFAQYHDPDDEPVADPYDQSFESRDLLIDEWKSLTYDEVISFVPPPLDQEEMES
Mitogen-activated protein kinase 3 (Homo sapiens), sequence (P27361 whole entry): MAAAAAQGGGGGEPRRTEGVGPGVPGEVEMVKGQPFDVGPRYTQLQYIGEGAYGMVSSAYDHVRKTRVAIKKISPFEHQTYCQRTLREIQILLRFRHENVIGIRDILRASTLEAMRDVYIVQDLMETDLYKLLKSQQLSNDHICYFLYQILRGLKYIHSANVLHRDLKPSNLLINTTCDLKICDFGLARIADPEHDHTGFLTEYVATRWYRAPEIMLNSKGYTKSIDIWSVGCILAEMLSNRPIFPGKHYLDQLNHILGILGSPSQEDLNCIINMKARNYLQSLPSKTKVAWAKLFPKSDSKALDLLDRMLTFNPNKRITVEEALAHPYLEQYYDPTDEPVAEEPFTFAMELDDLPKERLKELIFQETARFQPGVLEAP
Glycogen synthase kinase-3 beta (Homo sapiens), sequence (P49841 whole entry, looked up): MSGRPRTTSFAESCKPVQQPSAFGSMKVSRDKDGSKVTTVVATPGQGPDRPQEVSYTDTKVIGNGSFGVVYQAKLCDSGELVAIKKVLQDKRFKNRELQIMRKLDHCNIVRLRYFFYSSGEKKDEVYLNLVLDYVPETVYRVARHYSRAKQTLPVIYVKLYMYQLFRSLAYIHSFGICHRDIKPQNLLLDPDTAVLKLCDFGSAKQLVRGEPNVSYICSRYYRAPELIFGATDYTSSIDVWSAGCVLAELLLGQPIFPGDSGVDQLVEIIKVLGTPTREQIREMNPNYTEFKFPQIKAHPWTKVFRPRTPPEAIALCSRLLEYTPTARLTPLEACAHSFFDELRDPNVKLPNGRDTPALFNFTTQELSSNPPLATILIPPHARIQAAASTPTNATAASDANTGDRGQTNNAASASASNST
Mitogen-activated protein kinase 9 (Homo sapiens), sequence (P45984 whole entry, looked up): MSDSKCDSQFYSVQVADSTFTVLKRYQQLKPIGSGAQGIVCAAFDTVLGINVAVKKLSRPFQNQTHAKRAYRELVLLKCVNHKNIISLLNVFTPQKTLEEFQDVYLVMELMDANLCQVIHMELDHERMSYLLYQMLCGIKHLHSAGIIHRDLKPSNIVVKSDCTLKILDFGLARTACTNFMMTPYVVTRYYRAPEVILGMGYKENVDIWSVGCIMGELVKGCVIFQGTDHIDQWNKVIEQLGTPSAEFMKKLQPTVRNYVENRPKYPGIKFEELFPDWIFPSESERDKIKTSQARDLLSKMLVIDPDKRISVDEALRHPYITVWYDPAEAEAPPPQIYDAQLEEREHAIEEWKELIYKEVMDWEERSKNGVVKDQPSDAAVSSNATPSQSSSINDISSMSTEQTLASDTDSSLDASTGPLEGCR

The inhibition is the change of the read-out against control, counted positive when it falls. As to `N#Cc1c(NC(=O)c2cccc3ccccc23)sc2c1CCCC2`, the inhibition in test [1] was 6.89%; in test [2], -2.43%; in [3], 1.91%; in [4] it was -1.01%; in test [5], 2.45%; in test [6], 6.07%. The inhibition in [7] was 25.4%; in [8] it was 2.02%; in [9], 3.91%; in test [10] it was -0.53%; in test [11], 0.11%; in [12], -0.61%. Besides, the inhibition in [13] was -2.89%; in [14], 2.97%; in test [15] it was 5.23%; in [16] it was 0.78%; in test [17] it was 4.42%; in test [18] it was 2.16%. Further, the inhibition in [19] stood at 3.76%; in [20] it was 2.38%.
Take `Cn1cc(C=C2C(=O)Nc3cccnc32)c2ccccc21`: the inhibition is 8.9% in test [1]; -0.99% in test [2]; 13.8% in test [3]; 1.64% in test [4]; 15.2% in test [5]; 3.04% in test [6]. Also, the inhibition in [7] was 6.24%; in test [8], 2.02%; in test [9], 2.73%; in [10], 2.22%; in test [11], 2.73%; in test [12] it was -0.25%. Besides, the inhibition was -0.47% in test [13]; 3.62% in test [14]; 7.85% in test [15]; 3.65% in test [16]; 5.58% in test [17]; -0.63% in test [18]. Also, the results for the inhibition in test [19] and in test [20] were 2.23% and 2.25%, respectively.
`c1cnn2ncc(-c3ccnc(Nc4ccc5c(c4)OCCO5)n3)c2c1`: the inhibition in [1] was 91%; in test [2] it was 86.2%; in [3] it was 93%; in test [4], 42.3%; in test [5] it was 79.8%; in [6], 12.8%. Also, the inhibition is 54.4% in test [7]; 6.5% in test [8]; 24% in test [9]; 6.55% in [10]; 12% in [11]; -0.61% in test [12]. Besides, the inhibition in test [13] turned out to be 1.61%; in test [14] it was 7.07%; in test [15], 13.3%; in test [16], 3.66%; in test [17], 9.95%; in test [18], 4.89%. Besides, the values for the inhibition in test [19] and in [20] were 16.3% and 0.48%, respectively.
Consider `CC(C)=Cc1cccc2c1/C(=N/Nc1ccc(S(N)(=O)=O)cc1)C(=O)N2`, for which the inhibition was 44% in test [1]; 2.49% in test [2]; 10.8% in test [3]; 1.38% in test [4]; 6.2% in test [5]; -0.73% in [6]. Besides, the inhibition is 6.66% in test [7]; -0.23% in test [8]; 0.78% in [9]; 0.6% in [10]; 2.62% in [11]; -0.98% in [12]. In addition, the inhibition in test [13] was 3.29%; in test [14], 0.04%; in [15], 1.72%; in test [16], 0.78%; in test [17], 5.29%; in test [18] it was 0.28%. Also, the inhibition in test [19] was 1.32%; in test [20] it was -0.48%.
As to `CCCN1CCC(Oc2cc(Nc3nc(Nc4cccc(F)c4C(N)=O)c4cc[nH]c4n3)c(OC)cc2Cl)CC1`, the inhibition in test [1] turned out to be 9.38%; in [2] it was 2.76%; in [3], 18.8%; in [4], 3.27%; in test [5], 24.8%; in test [6] it was 1.29%. Besides, the inhibition was 2.98% in [7]; 0.93% in test [8]; 17.9% in test [9]; 0.36% in [10]; 2.9% in test [11]; 0.09% in test [12]. The inhibition worked out at 3.91% in test [13]; 0.2% in test [14]; 3.85% in [15]; 0.2% in test [16]; 0.06% in test [17]; 0.04% in test [18]. Also, the inhibition in test [19] was -0.16%; in [20], -0.75%.
As to `CS(=O)(=O)CCNCc1ccc(-c2ccc3ncnc(Nc4ccc(OCc5ccccc5)c(Cl)c4)c3c2)o1`, the inhibition is 3.95% in [1]; -2.41% in test [2]; 2.91% in test [3]; 4.33% in [4]; 7.49% in [5]; -0.54% in [6]. The inhibition in [7] was determined as 1.16%; in [8], 2.06%; in test [9] it was 1.18%; in [10] it was 1.84%; in test [11], 0.5%; in test [12], 2.57%. In addition, the inhibition in test [13] is 4.72%; in [14] it was -0.17%; in test [15], 3.25%; in test [16], -1.17%; in [17] it was 0.8%; in test [18], 0.47%. In addition, the inhibition in test [19] was determined as 2.09%; in [20], 1.33%.
For `Nc1nc(-c2ccccn2)c(-c2ccc3ncccc3n2)s1`, the inhibition was found to be 8.29% in test [1]; 4.06% in [2]; 10.3% in test [3]; 3.92% in test [4]; 10.1% in test [5]; 2.16% in test [6]. Besides, the inhibition in test [7] was 2.28%; in test [8], 1.86%; in [9], 2.54%; in [10], 1.83%; in test [11] it was 1.04%; in test [12] it was 0.57%. Further, the inhibition in [13] is 0.83%; in test [14], -0.64%; in test [15] it was 6.59%; in test [16], 1.28%; in [17] it was 3.29%; in [18], 2.8%. The inhibition in [19] is 5.95%; in [20], -0.21%.

For the origin of these results see ChEMBL document CHEMBL1961873, “Compounds: GSK PKIS; Assays: Nanosyn kinase panel” (2012).
